Drawing on ChEMBL document CHEMBL1157539, “Thousands of chemical starting points for antimalarial lead identification” (Nature, 2010), this text covers Inhibition for 27 compounds.

Common to all, as to format: functional
For experiment [1], the system named is Plasmodium falciparum. The experiment is described as follows: GSK_TCMDC: Inhibition of Plasmodium falciparum 3D7 in whole red blood cells, using parasite LDH activity as an index of growth. Test compounds present at 2uM.
Experiment [2] relates to Plasmodium falciparum. The experiment is described as follows: GSK_TCMDC: Inhibition of Plasmodium falciparum Dd2 in whole red blood cells, using parasite LDH activity as an index of growth. Test compounds present at 2uM.
Another experiment has as its system HepG2. Put plainly: GSK_TCMDC: Percent inhibition of human HepG2 cell line. Test compounds present at 10uM.

Consider `CN(C)CCC(=O)c1ccccc1.Cl`, for which the figures for the Inhibition with Plasmodium falciparum [1], with Plasmodium falciparum [2] and in the experiment on HepG2 were 100%, 5% and 11%, respectively.

In the case of `Cl.O=C(CNC1CCCCC1)c1ccc(O)c(O)c1`, the results for the Inhibition in the experiment on Plasmodium falciparum [1], in the experiment on Plasmodium falciparum [2] and in the experiment with HepG2 were 100%, 99% and 61%, respectively.

With `Cc1[nH]c2cc(Cl)ccc2c1C1=CCN(CCN2CCOc3c(Br)cccc3C2=O)CC1.Cl`, the Inhibition was determined as 90% with Plasmodium falciparum [1], 58% with Plasmodium falciparum [2] and 1% in the experiment on HepG2.

Turning to `CCCCCCCCNCC(O)c1ccc(Cl)c(Cl)c1.Cl` (stereo unspecified), the Inhibition was 99% in the experiment with Plasmodium falciparum [1], 87% with Plasmodium falciparum [2] and 0% in the experiment with HepG2.

For `O=C(/C=C/c1ccccc1Cl)NC1CCC(CN2C3CCC2CC(c2c[nH]c4ccccc24)C3)CC1` (stereo unspecified), the Inhibition with Plasmodium falciparum [1] came to 100%; with Plasmodium falciparum [2], 98%; in the experiment with HepG2, 56%.

In the case of `CN1C2CCC1c1cc(NC(=O)c3cc(-c4ccc(Cl)cc4)cs3)ccc12.O=C(O)C(F)(F)F` (stereo unspecified), the Inhibition in the experiment on Plasmodium falciparum [1] is recorded as 90%; in the experiment on Plasmodium falciparum [2], 35%; in the experiment on HepG2, 62%.

With `Cc1cc(C2CCCCN2C)ccc1-c1ccc(C(=O)N2CCc3cc4c(cc32)C2(CCN(C)CC2)CO4)cc1.Cl` (stereo unspecified), the values for the Inhibition in the experiment with Plasmodium falciparum [1], in the experiment with Plasmodium falciparum [2] and in the experiment on HepG2 were 95%, 94% and 37%, respectively.

Regarding `COCCNCc1cccc(-c2ccc(CN(C(=O)NC3CCCCC3)C3CCN(Cc4ccccc4)CC3)cc2)c1.O=C(O)C(F)(F)F`, the Inhibition in the experiment on Plasmodium falciparum [1] is on record as 100%; in the experiment on Plasmodium falciparum [2] it was 31%; in the experiment on HepG2 it was 32%.

Regarding `CC(=O)Nc1ccc(CN2CCC(N(C)c3cc(NC(=O)c4cccs4)ccn3)CC2)cc1.O=C(O)C(F)(F)F`, the Inhibition in the experiment with Plasmodium falciparum [1] is 100%; in the experiment on Plasmodium falciparum [2], 43%; with HepG2, 0%.

In the case of `CN(c1cc(NC(=O)c2cccs2)ccn1)C1CCN(Cc2cccc(C#N)c2)CC1.O=C(O)C(F)(F)F`, the figures for the Inhibition with Plasmodium falciparum [1], with Plasmodium falciparum [2] and with HepG2 were 90%, 69% and 59%, respectively.

On to `NCc1ccc(-c2ccccc2CN(C(=O)Nc2ccccc2)C2CCN(Cc3ccccc3)CC2)cc1.O=C(O)C(F)(F)F`, for which the results for the Inhibition in the experiment with Plasmodium falciparum [1], in the experiment on Plasmodium falciparum [2] and with HepG2 were 100%, 35% and 36%, respectively.

Regarding `O=C(c1cc(C(=O)NCc2ccc(Cl)cc2)c(=O)n(Cc2ccc(Cl)cc2)c1)c1cc(Cl)ccc1O`, the Inhibition is 80% with Plasmodium falciparum [1], 4% with Plasmodium falciparum [2] and 6% with HepG2.

In the case of `CC(Cc1ccc(-c2nc3ccccc3[nH]2)cc1)NCC(O)c1cccc(C(F)(F)F)c1` (stereo unspecified), the Inhibition in the experiment with Plasmodium falciparum [1] came out at 97%; with Plasmodium falciparum [2], 90%; with HepG2 it was 33%.

`CCCc1c(C(=O)NC2CCC(CN3CCC(c4c[nH]c5ccccc45)CC3)CC2)cnn1-c1ccccc1` (stereo unspecified): the Inhibition with Plasmodium falciparum [1] came out at 92%; in the experiment on Plasmodium falciparum [2], 7%; in the experiment on HepG2, 33%.

`CC[C@H]1CN2CC[C@@H]1C[C@H]2[C@H](O)c1cc(N2CCCC(C)(C)C2)nc2ccc(OC)cc12`: the figures for the Inhibition in the experiment with Plasmodium falciparum [1], in the experiment on Plasmodium falciparum [2] and in the experiment on HepG2 were 100%, 72% and 25%, respectively.

On to `CC[C@@]1(O)C(=O)OCc2c1cc1n(c2=O)Cc2c-1nc1cc3c(cc1c2CN1CCOCC1)OCO3.O=C(O)C(F)(F)F`, for which the Inhibition in the experiment with Plasmodium falciparum [1] worked out at 89%; with Plasmodium falciparum [2], 80%; in the experiment with HepG2 it was 81%.

For `COCCNCc1cccc(-c2ccc(CN(C(=O)Nc3ccccc3)C3CCN(Cc4ccccc4)CC3)cc2)c1.O=C(O)C(F)(F)F`, the Inhibition stood at 100% with Plasmodium falciparum [1], 45% in the experiment on Plasmodium falciparum [2] and 25% in the experiment on HepG2.

In the case of `CCCN(CC(=O)NCCc1ccccc1)c1ccc(C#N)c2ccccc12.O=C(O)C(F)(F)F`, the Inhibition in the experiment on Plasmodium falciparum [1] is given as 92%; in the experiment on Plasmodium falciparum [2], 39%; in the experiment on HepG2 it was 8%.

For `O=C(NCc1ccc(S(=O)(=O)N2CCC(CN3CCC(c4c[nH]c5ccccc45)CC3)CC2)s1)c1ccccc1`, the Inhibition in the experiment on Plasmodium falciparum [1] is given as 92%; in the experiment with Plasmodium falciparum [2], 21%; in the experiment on HepG2, 32%.

Regarding `COc1ccc2[nH]cc(C3CCN(Cc4ccc(NC(=O)c5ccc(-c6ccccc6)cc5)cc4)CC3)c2c1`, the Inhibition in the experiment on Plasmodium falciparum [1] is reported as 100%; in the experiment with Plasmodium falciparum [2], 72%; with HepG2, 24%.

On to `CC(C)CNCc1ccc(-c2ccc(CN(C(=O)Nc3ccccc3)C3CCN(Cc4ccccc4)CC3)cc2)cc1.O=C(O)C(F)(F)F`, for which the Inhibition in the experiment on Plasmodium falciparum [1] amounted to 100%; in the experiment on Plasmodium falciparum [2], 61%; with HepG2, 27%.

On to `Cl.N[C@@H](CCN1CCC(c2cccc(O)c2)CC1)Cc1ccc(F)c(F)c1`, for which the Inhibition with Plasmodium falciparum [1] came out at 92%; with Plasmodium falciparum [2], 0%; in the experiment with HepG2 it was 25%.

On to `COC(=O)c1ccc(CC(C)NCC(O)c2cccc3ccccc23)cc1` (stereo unspecified), for which the values for the Inhibition in the experiment with Plasmodium falciparum [1], in the experiment with Plasmodium falciparum [2] and in the experiment with HepG2 were 96%, 82% and 3%, respectively.

In the case of `COc1ccc(C(=O)C2CC2CN2CC=C(c3c[nH]c4cccc(Br)c34)CC2)cc1.O=C(O)C(F)(F)F` (stereo unspecified), the figures for the Inhibition in the experiment on Plasmodium falciparum [1], with Plasmodium falciparum [2] and with HepG2 were 88%, 67% and 32%, respectively.

Consider `CC(=O)C1(c2ccccc2)CCN(CCC2(c3ccc(Cl)c(Cl)c3)CN(C(=O)Nc3cccc(C(F)(F)F)c3)CCO2)CC1` (stereo unspecified), for which the Inhibition in the experiment on Plasmodium falciparum [1] was determined as 95%; with Plasmodium falciparum [2], 66%; with HepG2, 24%.

Consider `O=C(O)C(F)(F)F.OC1(CNCc2ccccc2)CCN(CCc2c[nH]c3ccc(F)cc23)CC1`, for which the figures for the Inhibition with Plasmodium falciparum [1], in the experiment on Plasmodium falciparum [2] and with HepG2 were 100%, 4% and 39%, respectively.

As to `O=C(CCc1ccco1)NC1CCN(CC2(c3ccc(Cl)cc3)CCC2)CC1`, the Inhibition in the experiment with Plasmodium falciparum [1] was 99%; in the experiment with Plasmodium falciparum [2], 67%; in the experiment on HepG2 it was 0%.

The Inhibition is the change of the read-out against control, counted positive when it falls. Read a high Inhibition as a strong effect.
